Screen size: about 48,000 compounds; about 13,000 (27%) showed an effect of 50% or more. The list shows a part of the results.
Each molecule was assayed on Wolbachia pipientis (assay: Anti-Wolbachia Cell-Based Screen). Settings: 5 µM.
Type: functional
Design: scale not given: in the data most compounds retested in dose-response had high values

Row | Compound | Percent Effect
1 | Cc1ccc(-c2noc([C@@H]3Cc4nc[nH]c4CN3)n2)cc1 | 1.545%
2 | O=c1nc(SCc2ccc(Cl)cc2)c2c(n1CCO)CCC2 | 7.751%
3 | O=C(NCCC1CCCO1)c1ccccc1N1CCOCC1 (stereo not drawn) | -10.37%
4 | NC(=O)c1cccc(CC2CCN(C(=O)Cn3cnnn3)C2)c1 (stereo not drawn) | -10.16%
5 | O=C(NCC1CCCCO1)c1ccc(-c2ccco2)[nH]c1=O (stereo not drawn) | 3.575%
6 | COc1ccc(C(=O)N2CCCCC2c2nc(C)cs2)nn1 (stereo not drawn) | -5.655%
7 | COc1cccc(N2CCN(Cc3ccc(NC(C)=O)cc3)CC2=O)c1 | -1.185%
8 | CCc1nnc2n1CCN(C(=O)c1ccccc1OCC1CC1)C2 | -2.361%
9 | CCC(O)(CNCc1ncc[nH]1)c1ccc(Br)cc1 (stereo not drawn) | -2.159%
10 | N#CCCN1CCN(S(=O)(=O)c2ccc(Cl)s2)CC1 | 101.8%
11 | COCCOC(=O)N1CCn2nc(CN(C)Cc3nccs3)cc2C1 | 91.56%
12 | CCOc1cc(/C=C/c2ncc(C(=O)O)s2)cc(Br)c1OC | 120.5%
13 | Cc1ncc2c(n1)CN(CCOCC(F)(F)F)CC2 | -8.792%
14 | c1cnnc(N2CCCC2CNc2ncnc3ccccc23)c1 (stereo not drawn) | 0.08494%
15 | CCn1nc(C)c(C(C)NC(=O)c2cnc(N(C)C)nc2C)c1C (stereo not drawn) | 101.2%
16 | CCc1nc(C2CCCN(c3nccc(N4CCCC4)n3)C2)no1 (stereo not drawn) | -11.44%
17 | CC(C)CS(=O)(=O)CCNC(=O)Nc1cccc2ncccc12 | 3.388%
18 | CCc1cc(-c2nccn2-c2ccccc2CN2CCOCC2)on1 | 1.321%
19 | O=C(NC[C@]12COC[C@H]1CN(Cc1nccs1)C2)N1CCCC1.O=C(O)C(F)(F)F | 28.78%
20 | CN1CCN(C)C2(CCN(Cc3ccsc3)CC2)C1=O.O=C(O)C(F)(F)F | 105.2%
21 | COCCN1CCC1c1cc(NC2CCCC2)nc(C)n1 (stereo not drawn) | 74.49%
22 | CC(C)(C)OC(=O)NCC1CCN(C(=O)c2ccccc2O)C1 (stereo not drawn) | -1.633%
23 | Cc1cc(CN2C[C@@H](C)[C@@]3(CCN(C)C3=O)C2)oc1C.O=C(O)C(F)(F)F | 2.821%

Row | Compound | Percent Effect
24 | COc1ccncc1NCc1ccsc1 | 15.23%
25 | Cc1ccc(CN2CCCn3nnc(COCCN(C)C)c3C2)s1.O=C(O)C(F)(F)F.O=C(O)C(F)(F)F | -14.16%
26 | Cc1nnn2c1COC(CNCc1ccccn1)C2.O=C(O)C(F)(F)F (stereo not drawn) | -4.028%
27 | Nc1nc2c(c(N3CCN(C(=O)c4cccs4)CC3)n1)CCCC2 | 3.246%
28 | O=C(CCc1nc(-c2cccnc2)no1)N(CC1CCOC1)C1CC1 (stereo not drawn) | -0.4889%
29 | COc1ncc(NC(=O)Nc2cc(C)ccc2OC)cn1 | 7.981%
30 | CO[C@H]1CN(Cc2ccc(F)c(F)c2)C[C@@]12CCCO2 | 125.7%
31 | Cc1nn(C)c2nc(N3CCNC(=O)C3Cc3ccccc3)sc12 (stereo not drawn) | 4.207%
32 | O=C(c1cccnc1OCC(F)(F)F)N1CCCn2ncnc21 | -8.478%
33 | COc1ccccc1CC1CCCN(CCC(N)=O)C1 (stereo not drawn) | -12.09%
34 | O=C(NC1CCCC1)N1C[C@H]2CN(c3ccncc3)C[C@@]2(C(=O)O)C1 | -18.18%
35 | O=C(c1scc2c1OCCO2)N1CCOC(Cc2ccc(F)cc2)C1 (stereo not drawn) | -34.62%
36 | COCc1ncn2c1CN(S(=O)(=O)c1ccc(C)cc1)CC2 | -7.243%
37 | CN(CC1CC1)C(=O)CN1CCCC1c1cnn(C)c1 (stereo not drawn) | -56.85%
38 | CN(CCNC(=O)Nc1ccn(C)n1)Cc1ccc(F)cc1 | 87.45%
39 | CC(OCC1CC1)C(=O)N1CCCN(c2nc3ccccc3[nH]2)CC1 (stereo not drawn) | 2.156%
40 | c1ccc(CCCN2CC[C@H](c3nnc(-c4cccnc4)o3)C2)cc1 | 5.165%
41 | NS(=O)(=O)c1ccc(F)c(C(=O)NCCSc2ccccn2)c1 | 2.11%
42 | CCSCCC(C)N(C)C(=O)c1ccc(C)o1 (stereo not drawn) | 3.019%
43 | CCn1nnc2c1C(COC)CN(Cc1cccs1)C2.O=C(O)C(F)(F)F (stereo not drawn) | -4.503%
44 | CC(C)n1c2ccccc2c2c1cc(C(=O)N(C)C)n2S(C)(=O)=O | 91.91%
45 | Cc1cccc(-c2nc(C)nn2CC(=O)N(C)C2CC2)c1 | -1.032%
46 | COc1cccc2c1OCC(C(=O)NCc1nc3c(s1)CCCC3)C2 (stereo not drawn) | -11.26%

Row | Compound | Percent Effect
47 | CC(C(N)=O)N(C)CCCc1cc(-c2ccccc2)no1 (stereo not drawn) | -1.184%
48 | COCCC(=O)N1CCC(c2nc(O)cc(-c3ccncc3)n2)C1 (stereo not drawn) | 95%
49 | CS(=O)(=O)NC[C@]12COC[C@H]1CN(C(=O)Cc1ccccc1F)C2 | 6.41%
50 | Cc1ccnc(C(NC(=O)c2ncoc2C)C2CC2)n1 (stereo not drawn) | -4.451%
51 | CCOCC(=O)N1Cc2nnn(C)c2C(COCc2ccccn2)C1.O=C(O)C(F)(F)F (stereo not drawn) | 0.961%
52 | CCOCCCC(=O)Nc1c(-c2ccc(F)cc2)ncn1C | -11.11%
53 | CC(c1nc(C(C)(C)C)no1)N1CCN(Cc2ccc(C#N)cc2)CC1 (stereo not drawn) | 107.5%
54 | CSCc1cc(F)ccc1CNCc1ccncc1 | 99.15%
55 | COc1cnc(N2CCC(c3ncc[nH]3)CC2)nc1 | 16.53%
56 | CCc1oc(C(=O)NCCNS(C)(=O)=O)cc1CN1CCCC1 | 20.77%
57 | COc1ccccc1CN1C(=O)O[C@@H]2CN(CC3CC3)C[C@@H]21 | 6.078%
58 | COc1ccc(C2CCCN2C(=O)c2cc3c([nH]c2=O)CCC3)cc1 (stereo not drawn) | -1.742%
59 | CC(C)(C)[S+]([O-])CCNC(=O)c1ccc(Cl)c2cccnc12 (stereo not drawn) | -0.5335%
60 | OC[C@H]1CN(Cc2c(Cl)cccc2Cl)C[C@H]1CN1CCCCC1 | 2.429%
61 | O=C(CCN1CCOCC1)NC(Cc1ccsc1)c1nccs1 (stereo not drawn) | 146.7%
62 | CCCS(=O)(=O)N1CCN(c2ccnc(N3CCCCC3)n2)CC1 | -4.762%
63 | Cc1noc(C)c1CN1CCCC(CN(C(=O)OC(C)(C)C)C(C)C)C1 (stereo not drawn) | -2.017%
64 | CNC(=O)c1nc2c(s1)CCN(C(=O)c1cccc(OC)c1)CC2 | -8.352%
65 | CN1CCN(Cc2cnc3n2CCN(Cc2cccnc2)CC3)CC1.O=C(O)C(F)(F)F.O=C(O)C(F)(F)F.O=C(O)C(F)(F)F | 102.7%
66 | CCCn1ncc(C(=O)N(C)Cc2n[nH]c3c2CCC3)c1C | -0.7404%
67 | COc1ccccc1CCNC(=O)N1CCC(n2cncn2)CC1 | 106.2%
68 | COCC(=O)N(C)Cc1nc(N(C)C)ncc1-c1ccncc1 | 115.9%
